Assay results published in PubChem BioAssay (NCATS).
Where “and” joins values, the source holds several entries; their conditions need not be identical. Equal entries are not always repeated. Records with an inconclusive call do not appear. Calls of active or inactive are those of the source. Calls follow the shape of the dose curve; as a rule, active = well fitted inhibition curve with a large enough effect; inconclusive = small, poorly fitted or top-dose-only effect; inactive = flat fitted curve, though single readings scatter. Where a SMILES comes first, the peptide text is derived from it. [ ]: non-standard residue; d: D form. PhLac = O=C(O)[CH](O)Cc1ccccc1; NMeV = CN[CH](C(=O)O)C(C)C

How the values were obtained:
Test in all cases: Cytotoxic Profiling of Annotated Libraries Using Quantitative High-Throughput Screening (AID 1296008); also: nearly all actives have a fitted effect of over 60% in size
Settings in all cases: Five cell lines viability, CellTiter-Glo ATP luminescence, 48-72 h; max response: stronger effect = lower value
CRL-7250 = system: CRL-7250
Outline: (§1)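 Cells exposed to compounds for 48 or 72 hr at 37 degrees Celsius. Viability read as ATP-coupled luminescence with CellTiter-Glo after 10 min at room temperature.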

HEK293 = system: HEK293
Outline: as §1

HaCat = system: HaCat
Outline: as §1

KB-3-1 = system: KB-3-1
Outline: as §1

NIH3T3 = system: NIH3T3
Outline: as §1

Measured: max response
% is scaled to controls: 0 for no effect and ±100 for the full control effect.

C=C1CC[C@H]2[C@@](C)(CCC(O)[C@@]2(C)CO)[C@@H]1C/C=C(/C(=O)O)C(O)CO (stereo partly drawn)
inactive: CRL-7250 | HEK293 | HaCat | KB-3-1 7.71% | NIH3T3

CCC(CC)n1ccc2c(C(=O)NCc3c(C)cc(C)[nH]c3=O)cc(C#N)cc21
inactive: CRL-7250 -1.01% | HEK293 | HaCat | KB-3-1 2.42% | NIH3T3 -0.643%

Nc1ncnc2c1ncn2[C@H]1CCCO1
inactive: CRL-7250 -0.0341% | HEK293 | HaCat | KB-3-1 | NIH3T3

COc1cc(C(O)C(CO)Oc2ccc(CCCO[C@@H]3O[C@@H](C)[C@H](O)[C@@H](O)[C@H]3O)cc2OC)ccc1O (stereo partly drawn)
inactive: CRL-7250 | HEK293 | HaCat | KB-3-1 | NIH3T3 -2.23%

C[C@]12CCC(=O)C=C1[C@@H](O)C[C@@H]1[C@@H]2[C@@H](O)C[C@@]2(C)[C@H]1CC[C@]2(O)C(=O)CO
inactive: CRL-7250 | HEK293 | HaCat 1.59% | KB-3-1 8.45% | NIH3T3

NC(=O)c1ccc(OCC2NC(=O)C3CCCN3C2=O)cc1 (stereo not drawn)
inactive: CRL-7250 -2.01% | HEK293 | HaCat -3.74% | KB-3-1 6.37% | NIH3T3

C=C1CCC(OC(C)=O)C2(C)CC3(O)OC(=O)C(C)=C3CC12 (stereo not drawn)
inactive: CRL-7250 -6.35% | HEK293 | HaCat | KB-3-1 4.81% | NIH3T3 -2.74%

COC1=CC(=O)O[C@@H](CCc2ccccc2)[C@@H]1O
inactive: CRL-7250 -14.6% | HEK293 | HaCat -13% | KB-3-1 5.84% | NIH3T3 3.13%

CC(C)=CCC/C(C)=C/CC/C(C)=C/CC[C@]1(C)CCc2cc(O)cc(C)c2O1
inactive: CRL-7250 3.81% | HEK293 | HaCat | KB-3-1 1.67% | NIH3T3 1.13%

CCNC(=O)[C@H]1O[C@H](n2cnc3c(NCC(c4ccccc4)c4ccccc4)nc(C(=O)NCCNC(=O)NC4CCN(c5ccccn5)CC4)nc32)[C@H](O)[C@@H]1O
inactive: CRL-7250 -2.5% | HEK293 | HaCat -11.9% | KB-3-1 2.94% | NIH3T3 1.64%

C=C1[C@H]2CC[C@]3(O)[C@@](CC[C@@H]4[C@](C)(C(=O)O)CCC[C@]43C)(C2)[C@H]1OC(=O)/C(C)=C\C
inactive: CRL-7250 2.63% | HEK293 | HaCat -13.2% | KB-3-1 | NIH3T3 0.4%

COc1cc2c(cc1OC)CN(C(=O)[C@@H](NCc1ccncc1)C(C)(C)C)CC2
inactive: CRL-7250 | HEK293 | HaCat | KB-3-1 5.18% | NIH3T3

COc1cc(COC2OC(CO)C(O)C(O)C2O)cc(OC)c1O (stereo not drawn)
inactive: all assays above

C=C1C[C@@]23CC[C@@H]4[C@](C)(C(=O)O)CCC[C@@]4(C)C2=CC[C@H]1C3
inactive: CRL-7250 -8.72% | HEK293 | HaCat | KB-3-1 4.16% | NIH3T3

COC1CC(=O)C23C(=O)NC(CC(C)C)C2C(C)C(C)=CC3/C=C(\C)CCC1O (stereo not drawn)
inactive: CRL-7250 | HEK293 | HaCat -17.4% | KB-3-1 0.905% | NIH3T3 -0.706%

C#C[C@]1(O)CC[C@H]2[C@@H]3CCC4=C/C(=N/O)CC[C@@H]4[C@H]3CC[C@@]21CC
inactive: CRL-7250 4.4% | HEK293 -0.147% | HaCat -21.3% | KB-3-1 -19.2% and -21.5% | NIH3T3

Cc1cn2c(N)c(Cl)cc(C(=O)NCC3CCN(CC(C)C)CC3)c2n1
inactive: CRL-7250 -6.05% | HEK293 | HaCat | KB-3-1 -3.78% | NIH3T3

C/C=C(\C)C(=O)O[C@@H]1CC2[C@@H](CC=C3C[C@@H](O[C@H]4C[C@H](OC)[C@H](O[C@H]5C[C@H](OC)[C@H](O[C@H]6C[C@H](OC)[C@H](O[C@H]7C[C@@H](OC)[C@H](O[C@@H]8O[C@H](CO)[C@@H](O)[C@H](O)[C@H]8O)[C@@H](C)O7)[C@@H](C)O6)[C@@H](C)O5)[C@@H](C)O4)CC[C@@]32C)[C@@]2(O)CC[C@H](C(C)=O)[C@@]12C (stereo partly drawn)
inactive: CRL-7250 2.31% | HEK293 | HaCat | KB-3-1 -8.02% | NIH3T3 0.771%

O=S(=O)(Nc1ccc(C(O)(C(F)(F)F)C(F)(F)F)cc1)c1cccs1
inactive: CRL-7250 2.89% | HEK293 | HaCat 2.6% | KB-3-1 6.97% | NIH3T3

COC(=O)[C@@]1(O)C=CC[C@@H]2[C@@]3(C)C[C@@H](c4ccoc4)OC(=O)[C@H]3CC[C@]21C
inactive: CRL-7250 | HEK293 | HaCat | KB-3-1 0.0207% | NIH3T3

C/C=C1/[C@H](O[C@@H]2O[C@H](CO)[C@@H](O)[C@H](O)[C@H]2O)OC=C(C(=O)OC)[C@H]1CC(=O)O[C@@H]1O[C@H](CO)[C@@H](O)[C@H](O)[C@H]1O
inactive: CRL-7250 | HEK293 | HaCat | KB-3-1 | NIH3T3 4.1%

C/C=C(\C)C(=O)O[C@H]1[C@@H](O[C@]2(COC(=O)CC(C)C)O[C@H](COC(=O)C(C)C)[C@@H](OC(C)=O)[C@@H]2O)O[C@H](COC(C)=O)[C@@H](O)[C@@H]1O
inactive: CRL-7250 | HEK293 | HaCat 0.832% | KB-3-1 4.8% | NIH3T3 0.154%

COc1cc2c(cc1O)C1(OC)Cc3ccc4c(c3C1N(C)CC2)OCO4 (stereo not drawn)
inactive: CRL-7250 -5.51% | HEK293 | HaCat -3.77% | KB-3-1 9.56% | NIH3T3 2.76%

COC(=O)C1=C[C@@H](O)[C@@H](O)[C@H](O[C@@H]2O[C@H](COC(=O)/C=C/c3ccccc3)[C@@H](O)[C@H](O)[C@H]2O)C1
inactive: CRL-7250 | HEK293 | HaCat | KB-3-1 3.55% | NIH3T3

CC(=O)OC[C@@]12[C@@H](OC(C)=O)C[C@@H](C)[C@](C)([C@@H]3C[C@H]4C=CO[C@H]4O3)[C@H]1CCC[C@]21CO1
inactive: CRL-7250 0.841% | HEK293 | HaCat 2.97% | KB-3-1 | NIH3T3 -2.5%

CC(C)C(C(=O)N1CCCC1C(=O)O)N(C)C(=O)C(O)Cc1ccccc1 (stereo not drawn) (H-[PhLac]-[NMeV]-Pro-OH; configuration not given here)
inactive: CRL-7250 | HEK293 | HaCat -7.13% | KB-3-1 | NIH3T3 -4.85%

C=C1CCC2(OC1)OC1CC3C4CC=C5CC(O)CC(O[C@@H]6OC[C@@H](O)[C@H](O)[C@H]6O)C5(C)C4CCC3(C)C1(O)C2C (stereo partly drawn)
inactive: CRL-7250 | HEK293 | HaCat | KB-3-1 -0.359% | NIH3T3

O=C(O[C@H]1[C@@H]2C[C@@H]3OC[C@@](O)([C@H]2[C@H](O[C@@H]2O[C@H](CO)[C@@H](O)[C@H](O)[C@H]2O)O3)[C@@H]1O)c1ccccc1
inactive: all assays above

CCC(=O)O[C@]1(C(=O)CCl)[C@@H](C)C[C@H]2[C@@H]3C[C@H](F)C4=CC(=O)C=C[C@]4(C)[C@@]3(F)[C@@H](O)C[C@@]21C
inactive: CRL-7250 -3.75% | HaCat -1.16% | KB-3-1 -4.75% and -10.3% | NIH3T3 1.57%

C[C@@H]1C[C@H]2[C@@H]3CCC4=CC(=O)C=C[C@]4(C)[C@@]3(F)[C@@H](O)C[C@]2(C)[C@@]1(O)C(=O)COP(=O)(O)O
inactive: CRL-7250 -4.68% | HEK293 4.74% | KB-3-1 13.8% | KB-3-1
